Measurements published in the supplement of paper PMC8253809.
Several values for one entry are separate records, joined by “and”; a condition that tells them apart may be missing. Equal entries are not always repeated.

Tests used:
Experiment in all cases: growth inhibition (% activity, log2 RLU normalised to DMSO / staurosporine); higher = more growth inhibition
Conditions in all cases: 33 µM
DIPGX29 = system: DIPGX29 (H3.3 K27M diffuse intrinsic pontine glioma line)
How it was run: (§1)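 The growth-inhibition value is the median over replicates. pHGG cell lines and H9-derived neural stem cells on Geltrex-coated 384-well plates received approved drugs by pin tool at a single final concentration of about 33 μM, in triplicate, for 7 days at 37 °C, 5% CO2. CellTiter-Glo luminescence was log2-transformed and normalised per plate to % activity between solvent and positive control wells.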

DIPGX37 = system: DIPGX37 (H3.3 K27M diffuse intrinsic pontine glioma line)
How it was run: as §1

DIPGX7 = system: DIPGX7 (H3.3 K27M diffuse intrinsic pontine glioma line)
How it was run: as §1

DIPGX9 = system: DIPGX9 (diffuse intrinsic pontine glioma line)
How it was run: as §1

HGGX39 = system: HGGX39 (paediatric high-grade glioma line)
How it was run: as §1

HGGX6 = system: HGGX6 (H3.3 G34R paediatric high-grade glioma line)
How it was run: as §1

HNSC = system: HNSC
How it was run: as §1

SUDIPGIV = system: SUDIPGIV (diffuse intrinsic pontine glioma line)
How it was run: as §1

SUDIPGVI = system: SUDIPGVI (diffuse intrinsic pontine glioma line)
How it was run: as §1

SUDIPGXIII = system: SUDIPGXIII (diffuse intrinsic pontine glioma line)
How it was run: as §1

Compound	growth inhibition (DIPGX29)	growth inhibition (DIPGX37)	growth inhibition (DIPGX7)	growth inhibition (DIPGX9)	growth inhibition (HGGX39)	growth inhibition (HGGX6)	growth inhibition (HNSC)	growth inhibition (SUDIPGIV)	growth inhibition (SUDIPGVI)	growth inhibition (SUDIPGXIII)
CC1=C(/C=C/C(C)=C/C=C/C(C)=C/C=C/C=C(C)/C=C/C=C(C)/C=C/C2=C(C)CCCC2(C)C)C(C)(C)CCC1	-2.65%	-1.75%	-0.22%	-2.07%	-4.95%	-2.28%	-2.5%	-5%	-7.28%	-0.475%
CCc1ccc(CCOc2ccc(CC3SC(=O)NC3=O)cc2)nc1 (stereo not given)	-2.15% and 0.83%	-2.01% and 4.22%	-1.47% and 2.56%	-0.422% and 2.5%	-0.303% and 4.55%	0.514% and 3.43%	-3.49% and 4.18%	-1.64% and 1.36%	-1.48% and 2.8%	-2.58% and 1.07%
CC(NCCc1ccc(O)cc1)C(O)c1ccc(O)cc1 (stereo not given)	-0.577%	-0.38%	-0.502%	1.19%	1.54%	-0.151%	-0.0915%	-0.121%	1.63%	-1.5%
c1cnc2cc3c(cc2n1)[C@@H]1CNC[C@H]3C1	1.18%	-2.8%	1.78%	0.684%	0.561%	1.15%	0.349%	-0.44%	-0.35%	-1.07%
COc1ccccc1OCC(O)COC(N)=O (stereo not given)	-0.505%	1.65%	0.111%	0.273%	0.0917%	1%	-1.62%	-1%	0.561%	-0.184%
O=C(O)/C=C/c1ccc(Cn2ccnc2)cc1	-4.29% and 0.0234%	-1.97% and 1.55%	-2.07% and 1.39%	-1.94% and 0.49%	-2.45% and 1.57%	-3.87% and 2.09%	1.95% and -1.58%	-2.48% and 0.0369%	-6.52% and 1.83%	-0.879% and -16.2%
CCn1cc(C(=O)O)c(=O)c2cc(F)c(N3CCNCC3)cc21	-0.303%	1.84%	0.79%	0.854%	3.3%	2.09%	3.22%	-0.867%	0.897%	3.56%
CC(C)CN(C[C@@H](O)[C@H](Cc1ccccc1)NC(=O)O[C@H]1CO[C@H]2OCC[C@H]21)S(=O)(=O)c1ccc(N)cc1	-2.82%	-0.683%	-0.244%	-0.934%	-1.58%	0.0431%	-4.53%	-3.11%	-1.79%	1.1%
N=C(N)c1ccc(OCCCCCOc2ccc(C(=N)N)cc2)cc1	12.3%	-2.71%	16.9%	13.9%	42.9%	20.2%	43.6%	45%	44.2%	16.5%
C[C@@H](Oc1cc(-c2cnn(C3CCNCC3)c2)cnc1N)c1c(Cl)ccc(F)c1Cl	26.5%	7.08%	9.03%	10.8%	16.1%	13.5%	54.5%	6.53%	17.5%	1.64%
COc1ccc2c(c1)c(CC(=O)OCC(=O)O)c(C)n2C(=O)c1ccc(Cl)cc1	4.7%	5.04%	3.74%	5.54%	6.62%	4.04%	6.99%	-0.727%	5.09%	1.16%
Cc1cc(C#N)cc(C)c1Oc1nc(Nc2ccc(C#N)cc2)nc(N)c1Br	3.55%	-3.38%	9.93%	-0.625%	6.72%	6.05%	35.3%	1.55%	15.5%	27.6%
Cc1cccc(N(C)C(=S)Oc2ccc3ccccc3c2)c1	-3.14%	-1.11%	-2.16%	-2.01%	-1.4%	-3.78%	-3.49%	-3.02%	-3.26%	0.248%
CC[C@@H]1/C=C(\C)C[C@H](C)C[C@H](OC)[C@H]2O[C@@](O)(C(=O)C(=O)N3CCCC[C@H]3C(=O)O[C@H](/C(C)=C/[C@@H]3CC[C@H](Cl)[C@H](OC)C3)[C@H](C)[C@@H](O)CC1=O)[C@H](C)C[C@@H]2OC	1.37%	4.05%	3.83%	5.36%	7.81%	2.73%	8.07%	5.69%	5.28%	5.19%
NC[C@@H]1O[C@H](O[C@H]2[C@@H](O)[C@H](O[C@@H]3[C@@H](O)[C@H](N)C[C@H](N)[C@H]3O[C@H]3O[C@H](CN)[C@@H](O)[C@H](O)[C@H]3N)O[C@@H]2CO)[C@H](N)[C@@H](O)[C@@H]1O	0.966%	0.68%	1.55%	0.402%	2.24%	-1.34%	20.2%	2.53%	-6.55%	-0.235%
O=c1n(CCCN2CCN(c3cccc(Cl)c3)CC2)nc2ccccn12	3.64%	2.01%	4.26%	3.67%	4.78%	3.57%	6.62%	2.09%	4.36%	0.00306%
Cc1ncc([N+](=O)[O-])n1CCO	-0.678%	-1.76%	-1.15%	0.881%	1.6%	-4.16%	22.3%	0.605%	0.0318%	-3.67%
COC(=O)C1=C(C)NC(C)=C(C(=O)OCCN2CCN(C(c3ccccc3)c3ccccc3)CC2)C1c1cccc([N+](=O)[O-])c1 (stereo not given)	5.69%	6.99%	4.72%	4.03%	8.12%	5.46%	73%	3.75%	6.07%	22%
Cc1cnc(C(=O)O)c[n+]1[O-]	1.49%	2.38%	1.7%	5.6%	1.15%	2.68%	3.09%	1.14%	1.26%	0.57%
C[C@@H](NCCCc1cccc(C(F)(F)F)c1)c1cccc2ccccc12	8.61%	3.26%	6.24%	5.87%	5.43%	18.9%	49.7%	4.23%	-0.119%	0.33%
